Screens: PubChem, Broad Institute
CD40 NFkB inh = inhibitors of CD40-induced NF-kB signaling, primary screen, BL2 cells, luciferase reporter, single point. CD40L-induced, 4 h. inhibition, % at 10 µM. 83,000 compounds, 0.94% hits. AID 1053188, 2014;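 active = mean inhibition of at least 50% with a set share of replicates also reaching that level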;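 also: 0% = neutral control wells and 100% = IKK inhibitor VII at 50 µM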
* = called active by the depositor; [ ] = remark or other dose. The entries come from a sample that favours hits as a whole.

O=C(CCS(=O)(=O)c1ccccc1)Nc1ccc(N2CCOCC2)cc1 was read as CD40 NFkB inh -25.
Screening CCCCCCCC[n+]1cccc2c3ccccc3ccc21 returned CD40 NFkB inh 93*.
Screening COc1ccc(S(=O)(=O)N2CCN(C)CC2)cc1C(=O)N1CCCCC1 returned CD40 NFkB inh -1.
Screening O=C(O)c1ccc(Nc2nc3c(s2)CCCC3)cc1 returned CD40 NFkB inh 72*.
`O=C(/C=C/c1cccs1)c1ccc(N2CCOCC2)cc1` gave CD40 NFkB inh 54*.
O=C(O)c1ccccc1O was read as CD40 NFkB inh 4.
Screening Cc1[nH]c2ccccc2c1CCO returned CD40 NFkB inh 18.
CC(C)(C)C(=O)NCc1ccc(C(=O)CSc2nnc(-c3ccncc3)n2C2CC2)s1 was read as CD40 NFkB inh -3.
Screening O=C(Nc1ccccc1F)N[C@@H]1CC[C@H](CCNC(=O)C2CC2)O[C@H]1CO returned CD40 NFkB inh -6[25 µM].
`CC(C)c1cn(CC[C@@H]2CC[C@H](NS(=O)(=O)c3ccc(F)cc3)[C@@H](CO)O2)nn1` gave CD40 NFkB inh 2[25 µM].
Screening CC(C)(C)N(Cc1ccccc1)C(=O)COC(=O)C1CCCCC1 returned CD40 NFkB inh 10.
COc1ccc(CN(CCC(c2ccccc2)c2ccc(OC(C)C)cc2)C(=O)CCl)cc1OC (centres undefined) was read as CD40 NFkB inh 44*.
O=C(Nc1ccc(S(=O)(=O)NCc2ccco2)cc1)c1ccncc1 was read as CD40 NFkB inh 7.
Screening CNCc1cc2ccc(C)cc2[nH]c1=O returned CD40 NFkB inh 0.
For O=C(NCc1ccc2c(c1)OCO2)C1CC(=O)N(c2ccc(F)cc2)C1 (centres undefined) the results were CD40 NFkB inh 6.
COc1cccc(S(=O)(=O)N(C)C[C@H]2OCc3ccccc3-c3c(n(C)c4ccccc34)C(=O)N([C@@H](C)CO)C[C@H]2C)c1 was read as CD40 NFkB inh 61*[25 µM].
c1ccc(N=Nc2ccc(C3=NCCO3)cc2)cc1 was read as CD40 NFkB inh 14.
Screening CN1C(=O)CSc2ccc(NC(=O)N3CCc4ccccc43)cc21 returned CD40 NFkB inh -118.
`COc1ccc(-c2c[n+](CC(=O)OC3CC(C)CCC3C(C)C)c3n2CCC3)cc1` (centres undefined) gave CD40 NFkB inh 79*.
For COCCn1c(CCC(=O)O)ccc1-c1cccs1 the results were CD40 NFkB inh -6.
`Cc1ccc(S(=O)(=O)N2CCCCC2)cc1NC(=O)CCNC(=O)c1ccc([N+](=O)[O-])cc1` gave CD40 NFkB inh -11.
O=S(=O)(CCSc1ccccn1)c1nc2ccccc2s1 was read as CD40 NFkB inh 59*.
For N#Cc1cccc(-c2ccc3c(c2)[C@H]2[C@H](CCN2C(=O)CN2CCOCC2)[C@@H](CO)N3)c1 the results were CD40 NFkB inh -7[25 µM].
For COc1ccc(OCc2cccc(C(=O)Nc3cc(C)on3)c2)cc1 the results were CD40 NFkB inh 4.
`Cc1ccc(N2CC(C(=O)NCc3ccc(C)n3C)CC2=O)cc1` (centres undefined) gave CD40 NFkB inh 8.
Screening O=C(CN1N=C(c2ccc(Cl)cc2)CCC1=O)NCCN1CCc2ccccc2C1 returned CD40 NFkB inh 4.
`O=C(COC(=O)c1cncc(Br)c1)NC1CCCCC1` gave CD40 NFkB inh 7.
`Cc1cc(C(=O)COC(=O)c2n[nH]c(=O)c3ccccc23)c(C)n1C(C)C` gave CD40 NFkB inh -36.
CN1CCCN(C(=O)c2cc(-c3ccc(Cl)c(Cl)c3Cl)nc3ccccc23)CC1 was read as CD40 NFkB inh -3.
For c1ccc(CN2CCN(c3nc(-c4ccccn4)nc4ccccc34)CC2)cc1 the results were CD40 NFkB inh -18.
`COc1ccc(NC(=O)Nc2ccc3c(c2)[C@H]2C[C@@H](CC(=O)NCC(F)(F)F)O[C@@H](CO)[C@H]2O3)cc1` gave CD40 NFkB inh -7[25 µM].
COc1ccc2oc(C(=O)OCC(=O)NC(C)(C#N)C3CC3)c(C)c2c1 (centres undefined) was read as CD40 NFkB inh -11.
`CCOC(=O)COc1ccc2c(=O)c(-c3ccccc3)coc2c1` gave CD40 NFkB inh -13.
`C[C@@H](N)C(=O)N[C@H]1CCC2C3CC=C4C[C@@H](O)CC[C@]4(C)C3CC[C@@]21C` (some centres undefined) gave CD40 NFkB inh 2.
Screening C[C@H](CO)N1C[C@H](C)[C@H](CN(C)S(C)(=O)=O)Oc2ccc(NC(=O)C3CC3)cc2CC1=O returned CD40 NFkB inh 3.
Screening COc1cccc(C(=O)OCCNC(=O)c2cccnc2)c1 returned CD40 NFkB inh 4.
Cn1c(SCc2nnc(-c3ccccc3)o2)nc2ccccc21 was read as CD40 NFkB inh -1.
Screening O=C1NC2c3c(I)sc(I)c3C(=O)C2O1 (centres undefined) returned CD40 NFkB inh 101*.
For O=C1N(Cc2cccc(Cl)c2)C[C@@H]2C[C@@H](c3ccco3)N3CCC[C@@]123 the results were CD40 NFkB inh 3.
Screening O=C(NCC(c1ccc(F)cc1)N1CCOCC1)c1cccnc1Sc1ccccc1Cl (centres undefined) returned CD40 NFkB inh 6.
CCOc1ccc(C(=O)OCCN(C)C)cc1 was read as CD40 NFkB inh 10.
For C[C@@H]1CN([C@@H](C)CO)C(=O)c2c(c3ccccc3n2C)-c2ccccc2CO[C@@H]1CN(C)Cc1ccccc1C(F)(F)F the results were CD40 NFkB inh 62*[25 µM].
O=S1(=O)N=C(SCCO)c2ccccc21 was read as CD40 NFkB inh -11.
